This passage reports binding signal results from publication PMC11006913.

The assay concerns the target T1, NKX2-6 (Homo sapiens, UniProt A6NCS4 118-204, R150C).
T1 sequence: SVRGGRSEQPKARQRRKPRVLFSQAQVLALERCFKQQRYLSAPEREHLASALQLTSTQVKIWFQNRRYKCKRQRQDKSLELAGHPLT
As to the kind of experiment: PBM; 200 nM protein, PBS. Conditions: dsDNA, one strand shown.
For ACAGGGGG, the binding signal was 9.27 upbm affinity estimate (log intensity, higher = more binding, comparable within an allelic series).

Consider CTACCGGC, for which the binding signal was 9.49 upbm affinity estimate (log intensity, higher = more binding, comparable within an allelic series).

Consider AAAAAGTG, for which the binding signal was 11.2 upbm affinity estimate (log intensity, higher = more binding, comparable within an allelic series).

As for CCGGACCC, the binding signal was 9.31 upbm affinity estimate (log intensity, higher = more binding, comparable within an allelic series).

Take AACGGGAC: the binding signal is 9.62 upbm affinity estimate (log intensity, higher = more binding, comparable within an allelic series).

As to GGCATCCC, the binding signal was 9.47 upbm affinity estimate (log intensity, higher = more binding, comparable within an allelic series).

As to CCGGTAGG, the binding signal was 9.6 upbm affinity estimate (log intensity, higher = more binding, comparable within an allelic series).

For CACTTGTC, the binding signal is 11.4 upbm affinity estimate (log intensity, higher = more binding, comparable within an allelic series).

In the case of CCCGGGGA, the binding signal was 9.42 upbm affinity estimate (log intensity, higher = more binding, comparable within an allelic series).

Consider CAAGTGGA, for which the binding signal was 11.6 upbm affinity estimate (log intensity, higher = more binding, comparable within an allelic series).

In the case of CACCCCGC, the binding signal is 9.31 upbm affinity estimate (log intensity, higher = more binding, comparable within an allelic series).

Turning to ACCGGTGG, the binding signal is 9.26 upbm affinity estimate (log intensity, higher = more binding, comparable within an allelic series).

For the sequence CCCCAACC, the binding signal is 9.37 upbm affinity estimate (log intensity, higher = more binding, comparable within an allelic series).

Take AAGAAGTG: the binding signal is 11.2 upbm affinity estimate (log intensity, higher = more binding, comparable within an allelic series).

ACCCGGCA: the binding signal was 9.55 upbm affinity estimate (log intensity, higher = more binding, comparable within an allelic series).

On to GAGGCGGA, for which the binding signal was 9.49 upbm affinity estimate (log intensity, higher = more binding, comparable within an allelic series).

Turning to ATCACCCG, the binding signal was 9.63 upbm affinity estimate (log intensity, higher = more binding, comparable within an allelic series).

On to CACTCTCA, for which the binding signal is 10.9 upbm affinity estimate (log intensity, higher = more binding, comparable within an allelic series).

Turning to CCCTGCCA, the binding signal is 9.63 upbm affinity estimate (log intensity, higher = more binding, comparable within an allelic series).

Turning to GCCGTGAA, the binding signal is 9.62 upbm affinity estimate (log intensity, higher = more binding, comparable within an allelic series).

In the case of AATCCGCC, the binding signal was 9.75 upbm affinity estimate (log intensity, higher = more binding, comparable within an allelic series).

Regarding CGCCAACC, the binding signal is 9.44 upbm affinity estimate (log intensity, higher = more binding, comparable within an allelic series).

AGGCACCC: the binding signal was 9.55 upbm affinity estimate (log intensity, higher = more binding, comparable within an allelic series).

For ACAGCGGG, the binding signal was 9.46 upbm affinity estimate (log intensity, higher = more binding, comparable within an allelic series).

On to CGCCCCGC, for which the binding signal was 9.59 upbm affinity estimate (log intensity, higher = more binding, comparable within an allelic series).

Regarding CGCGGGCA, the binding signal is 9.67 upbm affinity estimate (log intensity, higher = more binding, comparable within an allelic series).

Take GGCGGGAC: the binding signal was 9.37 upbm affinity estimate (log intensity, higher = more binding, comparable within an allelic series).

Consider CGGACGGC, for which the binding signal was 9.24 upbm affinity estimate (log intensity, higher = more binding, comparable within an allelic series).

As for GGGCCACC, the binding signal is 9.52 upbm affinity estimate (log intensity, higher = more binding, comparable within an allelic series).

As to GGTCAACC, the binding signal is 9.62 upbm affinity estimate (log intensity, higher = more binding, comparable within an allelic series).

Turning to GCATGCGC, the binding signal is 9.48 upbm affinity estimate (log intensity, higher = more binding, comparable within an allelic series).

As for GCGGACCA, the binding signal was 9.48 upbm affinity estimate (log intensity, higher = more binding, comparable within an allelic series).

As to AAACGGCC, the binding signal is 9.82 upbm affinity estimate (log intensity, higher = more binding, comparable within an allelic series).

Take GGTCTGCA: the binding signal was 9.86 upbm affinity estimate (log intensity, higher = more binding, comparable within an allelic series).

For AACCGCCC, the binding signal was 9.72 upbm affinity estimate (log intensity, higher = more binding, comparable within an allelic series).

As to CTCTTGAC, the binding signal was 11.2 upbm affinity estimate (log intensity, higher = more binding, comparable within an allelic series).

As to AAGCCACG, the binding signal is 9.49 upbm affinity estimate (log intensity, higher = more binding, comparable within an allelic series).

As to CAGACGCC, the binding signal was 9.62 upbm affinity estimate (log intensity, higher = more binding, comparable within an allelic series).

With GGTCAGAC, the binding signal is 9.52 upbm affinity estimate (log intensity, higher = more binding, comparable within an allelic series).
